A selection: hits, their analogues and other compounds. The true share with any hit is near 18%.
IL-1B inflam inh: qHTS for Inhibitors of Inflammasome Signaling: IL-1-beta AlphaLISA Primary Screen. activity change, % at 57.5 µM. AID 743279, 2014. THP-1 LPS/ATP IL-1B secretion, AlphaLISA, 16 h; stronger effect = lower value. 4.7% of 360,000 active; in the data active = activity change below about -50%; inconclusive = mostly about -30% to -49%
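THP-1 cells pretreated 1 hr with compounds (up to 57.5 uM final), then stimulated with LPS (250 ng/mL final) plus ATP (1.25 mM final); secreted IL-1B measured by AlphaLISA after 16 hr, decreased signal indicating inhibition.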
TDP1 inh: qHTS Assay for Inhibitors of Tyrosyl-DNA Phosphodiesterase (TDP1). Tyrosyl-DNA phosphodiesterase 1 (Homo sapiens), Q9NUW8. recombinant TDP1, AlphaScreen DNA substrate cleavage. Potency, µM (top dose mostly 130 µM), inactives show at the top dose activity change, negative = inhibition, most hits filed as inhibitors. 0.28% of 350,000 active; note: potency is the fitted concentration of half-maximal effect; nearly all actives have a fitted effect of over 40% in size
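Recombinant human Tdp1 (E. coli-expressed, 1 nM final) preincubated with compounds 15 min at room temperature, then 5'-biotin/3'-phosphotyrosine-FITC DNA substrate (15 nM final) added for 5 min. AlphaScreen beads (10 ug/ml final) added 10 min; cleavage lowers signal.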
TDP1 cell noCPT: qHTS for Inhibitors of human tyrosyl-DNA phosphodiesterase 1 (TDP1): qHTS in cells in absence of CPT; DT40 Tdp1-/- hTDP1 cells, no CPT, ATP luminescence, 48 h; Potency, µM (titrated, usually from 46.2 µM), without a hit: top-dose activity change, negative = growth inhibition, hits mostly inhibitors; 15% of 420,000 active; note: potency is the fitted concentration of half-maximal effect; nearly all actives have a fitted effect of over 55% in size
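Compound effects on proliferation are scored in DT40 Tdp1-/-;hTDP1 cells in the absence of CPT. ATP levels (CellTiter-Glo luminescence) are recorded after a ≥48 hr, 37 °C incubation.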
DT40 TDP1 CPT: qHTS for Inhibitors of human tyrosyl-DNA phosphodiesterase 1 (TDP1): qHTS in cells in presence of CPT; 12% of 420,000 active; AID 686979, 2013; Potency, µM (series often up to 46.2 µM), for the others: at the top dose activity change, negative = growth inhibition, hits mostly inhibitors; chicken DT40 Tdp1-/-;hTDP1 cells + 20 nM CPT, ATP luminescence, 48 h; note: potency is the fitted concentration of half-maximal effect; nearly all actives have a fitted effect of over 55% in size
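Chicken DT40 Tdp1-/- cells complemented with human TDP1, 400 cells/well, exposed to compounds plus 20 nM camptothecin for at least 48 h at 37 C; viability read as ATP content by CellTiter-Glo luminescence.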
Six1-Eya2 inh: qHTS Assay for Inhibitors of the Six1/Eya2 Interaction. Homeobox protein SIX1 (Homo sapiens) + Protein phosphatase EYA2 (Homo sapiens), …. AlphaScreen GST-Six1/His-Eya2 binding, biochemical; stronger effect = lower value. activity change, % (test concentration not listed). 0.56% of 360,000 active. AID 651725, 2012; in the data active = activity change below about -65%; inconclusive = mostly about -30% to -63%
Target sequence (O00167 whole entry, looked up): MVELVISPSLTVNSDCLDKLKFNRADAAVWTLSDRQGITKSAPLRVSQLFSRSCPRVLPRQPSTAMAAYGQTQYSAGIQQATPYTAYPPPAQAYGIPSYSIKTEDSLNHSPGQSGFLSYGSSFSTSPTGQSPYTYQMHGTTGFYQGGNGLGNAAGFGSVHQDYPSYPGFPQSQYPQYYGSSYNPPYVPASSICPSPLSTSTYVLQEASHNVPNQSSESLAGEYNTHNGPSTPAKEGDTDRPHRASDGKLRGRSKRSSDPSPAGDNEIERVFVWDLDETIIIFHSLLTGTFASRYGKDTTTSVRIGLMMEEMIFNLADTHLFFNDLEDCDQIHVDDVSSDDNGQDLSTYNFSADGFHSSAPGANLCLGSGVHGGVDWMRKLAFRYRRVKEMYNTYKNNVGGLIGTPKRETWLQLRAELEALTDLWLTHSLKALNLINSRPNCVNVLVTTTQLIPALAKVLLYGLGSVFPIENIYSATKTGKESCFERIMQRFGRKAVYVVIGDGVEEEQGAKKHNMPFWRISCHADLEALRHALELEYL
Target sequence (Q15475 whole entry, looked up): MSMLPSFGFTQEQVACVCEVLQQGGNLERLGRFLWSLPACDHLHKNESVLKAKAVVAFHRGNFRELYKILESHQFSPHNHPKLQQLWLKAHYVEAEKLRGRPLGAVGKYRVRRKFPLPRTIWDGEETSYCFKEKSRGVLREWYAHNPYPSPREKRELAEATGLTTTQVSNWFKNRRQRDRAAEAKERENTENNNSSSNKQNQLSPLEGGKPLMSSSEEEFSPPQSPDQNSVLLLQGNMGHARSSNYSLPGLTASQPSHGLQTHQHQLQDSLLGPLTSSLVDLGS
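GST-Six1 + His-Eya2 (5X stock: 250/500 nM); Tris pH 8.0, 300 mM NaCl, 0.05% BSA, 0.02% Tween 20; GSH donor/Ni acceptor beads; 1 h 37 °C dark; AlphaScreen readout.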
CtBP-E1A blk: qHTS Assay for Inhibitors of the CtBP/E1A Interaction; activity change, % (no concentration beside the values); AlphaScreen GST-E1A/His-CtBP binding, 1536-well; stronger effect = lower value; 0.49% of 340,000 active; CtBP / adenovirus E1A interaction (AlphaScreen); in the data active = activity change below about -65%; inconclusive = mostly about -30% to -63%
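GST-E1A and His-tagged CtBP (125 nM each as 5X stock) were preincubated with pin-transferred compound for 2 h at 37 °C in the dark, then glutathione donor and nickel acceptor beads were added for 1 h before AlphaScreen reading.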
* hit, by the source's call. Unless noted, calls come from the whole dose curve; as a rule, active = well fitted curve in the direction sought with a large enough effect; inconclusive = small, poorly fitted or top-dose-only effect, or another doubt; inactive = no such curve, though single readings can be large; an effect the other way counts as inactive or inconclusive. % is set by controls: 0 for no effect and ±100 for the full control effect.

Results for Cc1nn(-c2ccccc2)c2c1C(c1ccc([N+](=O)[O-])cc1)C(C#N)=C(N)O2 (centres undefined) ?
IL-1B inflam inh: -12; TDP1 inh: 5%; TDP1 cell noCPT: inconclusive; DT40 TDP1 CPT: 15µM*; Six1-Eya2 inh: -14

What do the screens show for `CCOC(=O)c1c(C)[nH]c(C(=O)CN2C(=O)NC(CC)(c3ccccc3)C2=O)c1C` (centres undefined)?
IL-1B inflam inh: -7; TDP1 inh: 11%; TDP1 cell noCPT: inconclusive; DT40 TDP1 CPT: inconclusive; Six1-Eya2 inh: 0; CtBP-E1A blk: -6

How did COc1ccc(CCNC(=O)CCC(=O)N2CCOc3ccc(C)cc32)cc1OC do in these assays?
IL-1B inflam inh: -1; TDP1 cell noCPT: inconclusive; DT40 TDP1 CPT: -16%; Six1-Eya2 inh: 4; CtBP-E1A blk: -12

Results for CC(CSc1n[nH]c(=S)s1)c1ccccc1 (centres undefined) ?
IL-1B inflam inh: 24; TDP1 cell noCPT: -6%; DT40 TDP1 CPT: 11%; Six1-Eya2 inh: -12; CtBP-E1A blk: -18

Results for CCn1ccc2c(OCC(=O)Nc3ccccc3C)cccc2c1=O ?
TDP1 inh: 8%; TDP1 cell noCPT: 12µM*; DT40 TDP1 CPT: 15µM*

Results for CC(C)Oc1cc(F)ccc1-c1cc(C(=O)NCc2ccccc2)[nH]n1 ?
IL-1B inflam inh: -26; TDP1 cell noCPT: -32%; DT40 TDP1 CPT: -1%; Six1-Eya2 inh: 1; CtBP-E1A blk: 2

What do the screens show for `CCOC(=O)CN1CC23C=CC(O2)C(C(=O)Nc2cc(OC)ccc2OC)C3C1=O` (centres undefined)?
IL-1B inflam inh: 8; TDP1 inh: 8%; TDP1 cell noCPT: -3%; DT40 TDP1 CPT: -11%; Six1-Eya2 inh: -8; CtBP-E1A blk: -2

Results for COc1ccc2[nH]c(=O)c(CN(CCc3ccccc3)C(C)=O)cc2c1 ?
IL-1B inflam inh: -11; TDP1 inh: 0%; TDP1 cell noCPT: -16%; DT40 TDP1 CPT: -26%; Six1-Eya2 inh: 5; CtBP-E1A blk: 7

How did O=C(CCNC(=O)C1CCN(S(=O)(=O)c2ccccc2)CC1)NCCc1cccc(F)c1 do in these assays?
IL-1B inflam inh: 0; TDP1 inh: 2%; TDP1 cell noCPT: 26µM*; DT40 TDP1 CPT: inconclusive; Six1-Eya2 inh: 0

Results for COc1ccnc(Oc2ccc(F)cc2)c1C(=O)N/C=N/OCc1c(Cl)cccc1Cl ?
IL-1B inflam inh: inconclusive; TDP1 inh: 3%; TDP1 cell noCPT: inconclusive; DT40 TDP1 CPT: -30%; Six1-Eya2 inh: -10; CtBP-E1A blk: -11

What do the screens show for `CC(C)c1ccc(S(=O)(=O)N2CCN(C(=O)c3cc(-c4ccccc4)n[nH]3)CC2)cc1`?
IL-1B inflam inh: 3; TDP1 cell noCPT: -23%; DT40 TDP1 CPT: inconclusive; Six1-Eya2 inh: -1; CtBP-E1A blk: 2

Results for COc1ccc(N2CCN(C(=O)c3cc4c(C)nc5ccccc5c4o3)CC2)cc1 ?
IL-1B inflam inh: 0; TDP1 inh: 10%; TDP1 cell noCPT: 9.2µM*; DT40 TDP1 CPT: 16µM*; Six1-Eya2 inh: -26; CtBP-E1A blk: inconclusive

What do the screens show for `C(=Cc1c[nH]c2ccccc12)c1ccc2ccccc2n1`?
IL-1B inflam inh: -26; TDP1 cell noCPT: inconclusive; DT40 TDP1 CPT: inconclusive; Six1-Eya2 inh: 11; CtBP-E1A blk: 32

What do the screens show for `COc1ccc(CN(C(=O)CSc2nnc(-c3ccc(F)cc3)o2)c2ccc(F)cc2)cc1`?
IL-1B inflam inh: -18; TDP1 inh: -1%; TDP1 cell noCPT: 21µM*; DT40 TDP1 CPT: 23µM*; Six1-Eya2 inh: 0; CtBP-E1A blk: 16

What do the screens show for `COc1ccc(-c2c(N)n[nH]c2C)cc1OC`?
IL-1B inflam inh: 0; TDP1 inh: 5%; TDP1 cell noCPT: 15%; DT40 TDP1 CPT: 8%; Six1-Eya2 inh: 11; CtBP-E1A blk: 2

How did COc1ccc2c(c1)O[C@H](c1ccc3c(c1)OCO3)[C@@H](OC(=O)NCc1ccc3c(c1)OCO3)C2=O do in these assays?
TDP1 inh: 7%

What do the screens show for `N#CCc1ccc(OC(=O)Nc2ccccc2)cc1`?
IL-1B inflam inh: 9; TDP1 cell noCPT: -2%; DT40 TDP1 CPT: 2%; Six1-Eya2 inh: 1; CtBP-E1A blk: 6

What do the screens show for `CC(C)(C)OC(=O)NCCCCCNC(=O)c1nc[nH]c1C(=O)NCC(=O)OCc1ccccc1`?
IL-1B inflam inh: -9; TDP1 inh: 3%; TDP1 cell noCPT: 15µM*; DT40 TDP1 CPT: inconclusive; Six1-Eya2 inh: -1; CtBP-E1A blk: -20

How did CCc1nc2ccccc2n1CCCCOc1ccccc1C do in these assays?
TDP1 inh: -3%; TDP1 cell noCPT: 26µM*; DT40 TDP1 CPT: inconclusive

What do the screens show for `O=c1c2ccccc2nc2n1CC/C2=C/N1CCN(c2cccc(C(F)(F)F)c2)CC1`?
IL-1B inflam inh: 19; TDP1 inh: -3%; TDP1 cell noCPT: inconclusive; DT40 TDP1 CPT: 18µM*; Six1-Eya2 inh: -5; CtBP-E1A blk: 6

Results for CO[C@H]1O[C@@H]2O[C@@]3(C)CC[C@H]4[C@H](C)CC[C@@H]([C@H]1C)[C@@]24OO3 ?
TDP1 cell noCPT: 1.5µM*; DT40 TDP1 CPT: 2.7µM*

How did COc1cc(C)c(Cl)cc1S(=O)(=O)n1cnc(C)c1 do in these assays?
IL-1B inflam inh: 8; TDP1 inh: 2%; TDP1 cell noCPT: -13%; DT40 TDP1 CPT: -7%; Six1-Eya2 inh: 2; CtBP-E1A blk: 4

How did CCN1CCN(c2nc(Nc3cccc(OC)c3)nc(N)c2[N+](=O)[O-])CC1 do in these assays?
IL-1B inflam inh: -29; TDP1 cell noCPT: 9.2µM*; DT40 TDP1 CPT: 13µM*; Six1-Eya2 inh: inconclusive

Screening data (PubChem BioAssay)
